Screening results deposited in PubChem by several laboratories.
HSF1 activator: increases HSF-1 driven luciferase reporter signal | activation, % at 9 µM | NIH3T3-HGL HSF-1 luciferase reporter, MG132, 8 h; 100% = twice DMSO control signal | AID 504408 | 300,000 tested, 1.7% active;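 active = mean replicate activation of at least 50% with a set share of replicates each reaching 50%; inconclusive = only one of those two conditions met; inactive = mean below 50% and too few replicates reaching it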;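 also: 0% = median of the neutral control wells and 100% = twice that signal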
ARNT-TACC3 inh: disrupts binding between human ARNT and TACC3; AlphaScreen His-ARNT PAS-B/GST-TACC3 binding, luminescence; TACC3 fragment carries E629A point mutation; inhibition, % at 9.99 µM; 390,000 tested, 0.66% active;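 active = mean inhibition of replicates at least 50% and at least half of replicates each reaching 50%; inconclusive = half or more replicates reach 50% but mean below 50%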;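 also: 0% = complete ARNT plus TACC3 wells and 100% = ARNT alone without TACC3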
HIF act: HIF pathway transcriptional activation. U2OS HRE-luciferase reporter, luminescence; normalized: DMSO 0%, desferrioxamine 100%. AID 1910. 300,000 tested, 0.32% active. activation, % at 7.5 µM (by protocol);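 active = mean activation of at least 10% of the iron chelator positive control signal, with at least half of replicates also reaching 10%; inconclusive = mean and replicate majority disagree about reaching 10%; inactive = mean and most replicates under 10%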
HSF1 inh: HSF1 inhibition; NIH3T3-HGL HSE-luciferase, MG132-induced, luminescence 8 h; active compounds read low; activity change, negative = inhibition, % at 7.5 µM (by protocol); 300,000 tested, 0.77% active;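 active = more than half of replicate wells show activity change below -50%, luminescence cut by over half; inconclusive = some wells, but at most half, below -50%; inactive = no replicate well below -50%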;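 also: luciferase reports HSF-1 transcriptional activity via heat shock element; 0% = median of DMSO wells and -100% = zero luminescence signal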
HSP90 inh: HSP90 refolding inhibition in rabbit reticulocyte lysate. luciferase refolding luminescence, 3 h. 290,000 tested, 0.91% active. inhibition, % at 5.6 µM. AID 1789;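 active = inhibition above the screen-wide mean plus 3 SD, computed separately per campaign, cut at about 16% in these data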;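 also: 0% = DMSO wells and 100% = 60 µM geldanamycin wells; inhibitors lower the luminescence because luciferase stays unfolded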
Starred values were filed as active, the others as inactive; ? = inconclusive; · = no result shown; + = active, no number. Sampled rows, rich in hits. Any-hit rate of the full collection: about 3.1%.

SMILES	HSF1 activator	ARNT-TACC3 inh	HIF act	HSF1 inh	HSP90 inh
COc1cccc(/C=N/NC(=O)c2cnccn2)c1O	9.8	58.0*	0.8	5.8	4.2
Cc1cc(C(=O)NCc2ccc(Cl)cc2)n(-c2ccccc2)n1	-77.3	-2.1	0.1	-68.2*	1.6
Cc1cc(C)nc(N/N=C/C2=C(O)CC(c3ccccc3)CC2=O)n1 (stereo not drawn)	2.5	·	22.4*	-9.3	0.4
O=C(NCC[C@H]1CC[C@@H](NS(=O)(=O)c2ccccc2)[C@H](CO)O1)c1ccccc1F	·	3.7	·	·	·
O=C(C[C@@H]1CC[C@@H]2[C@H](COC[C@@H](O)CN2S(=O)(=O)c2ccccc2)O1)NCc1ccc(-c2ccccc2)cc1	·	4.2	·	·	·
C=C1CCC[C@]2(C)C[C@H]3OC(=O)C(CNCC(C)C)[C@H]3CC12 (stereo partly drawn)	68.0*	2.3	-0.5	37.9	0.2
Cc1noc(C)c1NC(=O)NCC[C@@H]1CC[C@H](NC(=O)c2ccccc2)[C@H](CO)O1	·	6.5	·	·	·
O=C(NCc1ccccc1)C1CCCC1	-71.7	·	-9.8	-62.3*	0.5
CCCNC(=O)N(C)C[C@@H]1Oc2cc(C#CCC(C)C)ccc2S(=O)(=O)N([C@@H](C)CO)C[C@H]1C	·	-0.2	·	·	·
COCC(=O)Nc1ccc2c(c1)C(=O)N(C)[C@@H]1CC[C@H](CC(=O)NCC(F)(F)F)O[C@@H]1CO2	·	-0.7	·	·	·
O=[N+]([O-])c1cnc(Sc2ccncn2)s1	·	0.4	-6.4	-66.8*	3.8
Cc1cc[n+](C(C)C(=O)c2ccc(-c3ccccc3)cc2)cc1 (stereo not drawn)	1.5	-0.9	-0.7	-4.4	-1.5
CC(=NNC(=S)Nc1ccc(C)cc1)c1ccccn1	·	61.8*	·	·	·
O=C(C#Cc1ccccc1)c1cccc([N+](=O)[O-])c1	100.9*	8.2	·	61.3	4.7
COCC(=O)N1[C@H](CO)[C@@H]2c3ccccc3N(C(=O)Nc3ccccc3F)C[C@@H]21	·	-1.4	·	·	·
O=C(O)C1C2C=CC(C2)C1C(=O)Nc1ccc2c(c1)OCCO2 (stereo not drawn)	-57.6	-1.5	0.5	-56.7*	2.3
O=C(Nc1cccc2c1C(=O)NC2=O)c1cccc(N2C(=O)CCC2=O)c1	-9.4	-0.1	0.1	1.1	2.1
COc1cccc(CNc2ncc(Br)cc2Br)c1O	138.4*	2.1	1.2	107.1	-6.0
O=C(Nc1cccc2ccccc12)c1ccc([N+](=O)[O-])o1	72.3*	-9.7	1.0	57.7	1.7
O=C(Nc1cccc2ccccc12)c1ccc([N+](=O)[O-])s1	70.9*	·	-0.1	40.6	3.0
NC(=S)Nc1cccc2cccnc12	31.7	0.4	-0.2	23.0	6.6
C=CCn1c(=O)c(C(=O)Nc2ccccc2C)c(O)c2ccccc21	75.3*	-2.3	3.2	32.5	-0.5
CCOC(=O)C1CCN(c2c(NCc3ccc(C(=O)Nc4ccc(C)cc4)cc3)c(=O)c2=O)CC1	-77.6	0.2	0.0	-68.7*	3.1
COc1c([N+](=O)[O-])c(=O)oc2ccccc12	-78.9	-4.2	0.3	-72.4*	-2.9
Cc1cc(=O)[nH]c(N/N=C/c2cc(C)n(-c3ccccc3)c2C)n1	-29.1	14.7	1.5	-20.5	8.9
SMILES	HSF1 activator	ARNT-TACC3 inh	HIF act	HSF1 inh	HSP90 inh
O=C(Cc1ccsc1)Nc1ccc(S(=O)(=O)C(F)F)cc1	-71.4	-3.1	0.0	-63.5*	-1.9
Cc1cc(C(F)(F)F)n2ncc(-c3ccc(F)cc3)c2n1	1.6	-1.5	-4.8	-0.8	1.7
O=C(Nc1ccccc1F)N1C[C@@H]2[C@H](c3ccccc31)[C@@H](CO)N2C(=O)c1ccccn1	·	1.7	·	·	·
Cc1ccc(-n2c(C)cc(/C=C3\SC(=O)NC3=O)c2C)cc1	61.0*	-9.3	4.6	38.5	-1.7
C[C@H]1CN([C@@H](C)CO)S(=O)(=O)c2ccc(C3=CCCCC3)cc2O[C@@H]1CN(C)C(=O)Cc1ccncc1	·	10.2	·	·	·
Nc1nc(NCCO)nc(NC2CCCCC2)c1[N+](=O)[O-]	-73.5	3.5	-5.9	-68.8*	-1.5
NC(=O)c1ccc(C(F)(F)F)n(Cc2ccc(Cl)cc2)c1=O	22.2	5.9	-0.2	3.4	-1.3
Cc1ccc(S(=O)(=O)N[C@H]2CC[C@@H](CC(=O)NC3CCCCC3)O[C@@H]2CO)cc1	·	-8.3	·	·	·
O=C(Nc1ccccn1)c1ccc(S(=O)(=O)N2CCCC2)cc1	17.3	-6.4	1.5	8.2	·
O=C1CS(=O)(=O)C(c2ccccc2)N1c1ccc(Cl)cc1 (stereo not drawn)	·	-8.6	·	·	·
CN(C)S(=O)(=O)c1cccc(NC(=S)NC23CC4CC(CC(C4)C2)C3)c1	4.8	3.3	1.7	-1.5	2.3
CO[C@@H]1CN(C)C(=O)c2ccc(NC(=O)Cc3ccccc3)cc2OC[C@H](C)NC[C@@H]1C	·	-0.9	·	·	·
CC(C)NC(=S)N/N=C/c1cc(Br)ccc1O	10.4	53.5*	0.1	8.2	-0.2
Clc1ccc2nc(CSc3nnc4ccccn34)cn2c1	68.1*	1.7	1.8	27.3	9.8
CCn1c(/C=C/c2ccccc2)nc2ccccc21	?	6.8	0.7	39.1	4.5
CCOc1ccc(C(=O)N/N=C/c2ccccc2[N+](=O)[O-])cc1	34.5	-0.2	4.8	15.3	6.2
Cc1cccc(/N=C/c2sc3ccccc3c2O)n1	12.7	-3.3	2.0	3.6	6.2
CO[C@H]1CN(C)C(=O)c2cc(NS(=O)(=O)CC(F)(F)F)ccc2OC[C@@H](C)N(CCC(F)(F)F)C[C@@H]1C	·	-1.1	·	·	·
C=CCn1c(CNc2ccccc2)nnc1SCC(=O)N/N=C/c1ccccc1O	0.8	+	0.6	0.5	4.2
Cc1ccc(S(=O)(=O)Nc2ccc3c(c2)CC(=O)N([C@@H](C)CO)C[C@H](C)[C@H](CN(C)CC2CC2)O3)cc1	·	0.0	·	·	·
CC(=O)N1CCC2(CC1)C/C(=N\NC(=S)Nc1ccccc1F)c1cc(O)ccc1O2	-58.3	·	-1.6	-52.4*	3.8
CC1Cc2ccccc2N1C(=O)COC(=O)c1ccc(S(=O)(=O)N(C)C)cc1 (stereo not drawn)	-81.9	·	-0.1	-77.5*	-2.7
Cc1ccc(SCCN2CCN(C)CC2)cc1	57.9*	20.6	-0.2	17.8	-4.6
C[C@@H]1CN([C@H](C)CO)C(=O)c2cc(C#CCN(C)C)cnc2O[C@H]1CN(C)Cc1ccc2c(c1)OCO2	·	-1.8	·	·	·
C(=N\NC1=Nc2cccc3cccc1c23)/c1ccccn1	-72.6	12.6	7.2	-71.3*	-4.2
O=C(Nc1nccs1)c1ccc2ccccc2n1	?	3.9	2.0	39.5	2.7
